Test results reported in PubChem BioAssay AID1008 (NMMLSC, 2008).
The campaign covered roughly 190,000 compounds. About 240 (0.13%) were called active. This excerpt belongs to a sample that is enriched for actives. Unmarked numbers belong to inactive results. Rule as the data show it: active = inhibition above about 40%.

Each compound was assayed against Bcl-2-related protein A1 (Homo sapiens) (UniProt Q16548) (assay: inhibitors of Bim binding to Bfl-1, primary screen, biochemical, multiplexed, bead-based flow cytometry (AID 1008;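 also: 0% = wells without compound plus tracer and 100% = blocker peptide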)). Conditions: Bim-Bfl-1 binding inhibition, at 10 µM, stronger effect = higher value.
Sequence of Bcl-2-related protein A1 (Homo sapiens) (Q16548 whole entry, looked up): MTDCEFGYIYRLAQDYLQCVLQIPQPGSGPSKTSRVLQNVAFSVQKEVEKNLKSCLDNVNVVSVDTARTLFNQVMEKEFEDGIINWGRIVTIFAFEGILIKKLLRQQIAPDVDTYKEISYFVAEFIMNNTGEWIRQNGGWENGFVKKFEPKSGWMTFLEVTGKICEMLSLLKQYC

SMILES	inhibition
Cc1cccc(-n2c(O)c(/C=N/N3CCOCC3)c(=O)[nH]c2=S)c1	41% (active)
O=c1[nH]c(=S)n(C2CC2)c(O)c1/C=N/N1CCOCC1	-14%
CCOC(=O)C1(Cc2ccc(Cl)cc2)CCN(C(C)CCn2cccn2)CC1 (stereo not given)	0%
N#Cc1ccc(Cn2cc(C(=O)c3ccco3)c3ccccc32)cc1	-4%
C=CCn1c(O)c(/C=N/N2CCOCC2)c(=O)[nH]c1=S	3%
